Measured values as given in PubChem BioAssay (NCI).
About 79,000 compounds went through this panel and 15% of them were active in at least one assay; those are over-represented in the sample as a whole. Values without a mark were called inactive. Active and inactive are the calls of the source. Cut-off read from the data, not from the text of the source: active = growth inhibition above about 70%; inactive = the rest.

Experiment: NCI Yeast Anticancer Drug Screen. Data for the mlh1 strain (AID 171);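 note: 0% = growth of vehicle-treated control cultures of the same strain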
Details: S. cerevisiae mlh1 strain growth inhibition, active compounds read high
Method: Growth inhibition of yeast strains with defined genetic alterations is measured as a screen for potential anti-cancer activity. Selected strains with alterations in DNA damage repair or cell cycle control were exposed to compounds and growth inhibition was measured relative to vehicle treated controls. The strain used in this assay is mlh1

Row | Structure (SMILES) | growth inhibition (at 1.2 µM) [%] | growth inhibition (at 3.7 µM) [%] | growth inhibition (at 11.0 µM) [%] | growth inhibition (at 33.0 µM) | growth inhibition (at 100.0 µM)
1 | Cc1ccc2nc(-c3cccc([N+](=O)[O-])c3)oc(=O)c2c1 | -6 | -2 | -17 | -17% | -14%
2 | CNC(=O)OCc1c(COC(=O)NC)c2n(c1C)-c1ccc(OC)cc1CCC2 | -42 | -31 | -47 | 98% (active) | 99% (active)
3 | COc1oc(C(=O)NC2CCCCC2)c(-c2ccc(Cl)cc2)c1S(=O)(=O)c1ccccc1 | -20 | -7 | 41 | 84% (active) | 81% (active)
4 | CCCC(O)C1CC(C(C)C)CCC1C (stereo not given) | -2 | 0 | 3 | 9% | 95% (active)
5 | O=C(C[n+]1ccc2ccccc2c1)c1ccc2ccccc2c1 | -15 | -30 | -36 | -22% | 97% (active)
6 | CNC(=O)OCc1c(COC(=O)NC)c(-c2ccc(Cl)cc2)n2c1CCC2 | -61 | -93 | -67 | 10% | 98% (active)
7 | NNC(=O)CCc1cc2ccccc2c2ccccc12 | -13 | -6 | -3 | 38% | 99% (active)
8 | CCCC/C=C/C(C)(C(=O)OCC)C(=O)OCC | -4 | -3 | -1 | 5% | 29%
